FEN1 inh-1 – qHTS Assay for the Inhibitors of Human Flap endonuclease 1 (FEN1); Recombinant FEN1 flap cleavage, fluorescence, 15 min; AID 588795, 2011; P39748; actives 0.35% (n = 390,000); Potency, µM (highest dose often 114 µM), usual class: inhibitors; also: nearly all actives have a fitted effect of over 65% in size
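FEN1 at 10 nM, compound pretreatment for 15 min (room temperature), 50 nM final substrate to initiate; endpoint reads at 0 and 15 min; DMSO-only plates used as vehicle background.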
BLM inh – qHTS Assay for Inhibitors of Bloom's syndrome helicase (BLM); AID 2528, 2010; RecQ-like DNA helicase BLM (Homo sapiens), P54132; recombinant BLM DNA unwinding, fluorescence dequenching; actives 0.2% (n = 350,000); Potency, µM (titrated, usually from 56.1 µM), actives largely listed as inhibitors; also: nearly all actives have a fitted effect of over 35% in size
Target sequence (P54132 whole entry, looked up): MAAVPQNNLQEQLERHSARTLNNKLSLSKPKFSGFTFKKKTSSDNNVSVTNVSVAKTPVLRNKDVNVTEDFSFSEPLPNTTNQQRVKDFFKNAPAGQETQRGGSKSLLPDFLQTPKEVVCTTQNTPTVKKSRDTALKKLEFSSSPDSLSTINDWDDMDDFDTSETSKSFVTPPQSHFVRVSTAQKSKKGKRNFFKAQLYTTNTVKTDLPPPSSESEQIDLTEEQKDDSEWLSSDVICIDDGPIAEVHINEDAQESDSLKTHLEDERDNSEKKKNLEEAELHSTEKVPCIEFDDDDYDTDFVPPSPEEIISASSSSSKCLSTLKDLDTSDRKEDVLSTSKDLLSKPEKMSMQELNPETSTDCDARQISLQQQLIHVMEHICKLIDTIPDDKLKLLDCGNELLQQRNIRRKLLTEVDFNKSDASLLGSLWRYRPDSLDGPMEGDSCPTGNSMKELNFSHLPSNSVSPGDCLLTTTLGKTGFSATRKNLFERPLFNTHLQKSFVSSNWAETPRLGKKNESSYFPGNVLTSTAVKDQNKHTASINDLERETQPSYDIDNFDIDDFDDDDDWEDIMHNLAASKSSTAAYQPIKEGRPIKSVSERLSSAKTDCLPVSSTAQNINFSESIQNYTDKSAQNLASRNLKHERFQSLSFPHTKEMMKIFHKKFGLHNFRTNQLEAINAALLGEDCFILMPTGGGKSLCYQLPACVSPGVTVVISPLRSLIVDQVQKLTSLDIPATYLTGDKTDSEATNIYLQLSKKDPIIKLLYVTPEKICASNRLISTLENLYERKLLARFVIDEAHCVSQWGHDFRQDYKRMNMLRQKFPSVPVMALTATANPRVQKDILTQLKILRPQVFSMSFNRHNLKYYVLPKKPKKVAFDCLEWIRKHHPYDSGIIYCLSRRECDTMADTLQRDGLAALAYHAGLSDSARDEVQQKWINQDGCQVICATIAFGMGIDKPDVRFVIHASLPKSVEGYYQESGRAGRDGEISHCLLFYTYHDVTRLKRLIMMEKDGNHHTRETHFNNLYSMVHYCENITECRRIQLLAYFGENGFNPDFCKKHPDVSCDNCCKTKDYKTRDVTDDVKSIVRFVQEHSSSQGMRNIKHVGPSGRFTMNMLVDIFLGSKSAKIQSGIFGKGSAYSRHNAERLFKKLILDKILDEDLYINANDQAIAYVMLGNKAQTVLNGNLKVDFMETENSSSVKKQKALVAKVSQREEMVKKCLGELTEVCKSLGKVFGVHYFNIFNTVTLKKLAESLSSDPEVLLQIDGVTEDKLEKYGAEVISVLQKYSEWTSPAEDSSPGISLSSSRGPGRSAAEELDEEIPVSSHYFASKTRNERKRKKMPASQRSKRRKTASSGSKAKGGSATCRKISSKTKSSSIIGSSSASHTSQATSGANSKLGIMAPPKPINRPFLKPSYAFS
L3MBTL1 inh-1 – qHTS Assay for the Inhibitors of L3MBTL1; AlphaScreen L3MBTL1–H3K9me1 peptide binding; Potency, µM (highest dose often 57.1 µM), hits mostly inhibitors; actives 0.66% (n = 230,000); also: nearly all actives have a fitted effect of over 60% in size
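AlphaScreen proximity signal between nickel-chelate acceptor and streptavidin donor beads (final 10 ug/mL) reports binding of 50 nM L3MBTL1 to 75 nM biotin-H3 K9me1 peptide; complex incubated with compounds 30 min at room temperature; cefsulodin titration as control.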
RECQ1 inh-1 – qHTS Assay for Inhibitors of RecQ-Like Dna Helicase 1 (RECQ1) | AID 2549, 2010 | RECQ1 DNA unwinding, red fluorescence kinetic read | Potency, µM (top dose mostly 57.3 µM), most hits filed as inhibitors | actives 0.54% (n = 240,000); also: nearly all actives have a fitted effect of over 30% in size
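RECQ1T1 50 nM; forked duplex (20 bp + 30-nt ss tails) 200 nM, ATP 2 mM final; pH 8.0, 2 mM MgCl2, 2.5 ug/ml poly(dI-dC); 15 min compound preincubation; discontinuous kinetic read over 2 h at RT.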
WRN helicase inh – qHTS for Inhibitors of WRN Helicase. actives 0.46% (n = 360,000). AID 651768, 2012. Potency, µM (top dose mostly 114 µM), actives largely listed as inhibitors. WRN helicase unwinding, fluorescent forked duplex, kinetic. Bifunctional 3'-5' exonuclease/ATP-dependent helicase WRN (Homo sapiens), Q14191; also: nearly all actives have a fitted effect of over 55% in size
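WRN at 20 nM final was preincubated with compound for 15 min at room temperature; reaction started with 100 nM forked duplex oligonucleotide carrying fluorophore and quencher plus 2 mM ATP (final). Unwinding followed kinetically by red fluorescence (ex 525/em 598 nm).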
APE1 inh – qHTS Assay for Inhibitors of the Human Apurinic/apyrimidinic Endonuclease 1 (APE1); AID 2517, 2012; DNA repair nuclease/redox regulator APEX1 (Homo sapiens), P27695; actives 0.35% (n = 350,000); recombinant APE1, TAMRA/BHQ-2 abasic DNA cleavage fluorescence; Potency, µM (series often up to 65.8 µM), most hits filed as inhibitors; also: nearly all actives have a fitted effect of over 55% in size
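Measures dequenching upon AP-site incision of a 5'-TAMRA/3'-BHQ-2 THF-containing duplex, 50 nM; human APE1 0.75 nM after 15 min room-temperature exposure to compound; kinetic three-point read at one-minute spacing.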
RECQ1 conf – Confirmation qHTS Assay for Inhibitors of RecQ-Like Dna Helicase 1 (RECQ1) | RECQ1 helicase DNA unwinding, fluorescence | AID 2708, 2010 | Potency, µM (highest dose often 229 µM), usual class: inhibitors | shares compounds with RECQ1 inh-1 | actives 28% (n = 610); also: nearly all actives have a fitted effect of over 45% in size
ADP FP counter – Counterscreen for RECQ1 Inhibitors: ADP Fluorescence Polarization Displacement Assay; shares compounds with RECQ1 inh-1; ADP fluorescence polarization displacement counterscreen; Potency, µM (series often up to 228 µM), hits mostly inhibitors; actives 27% (n = 530); also: nearly all actives have a fitted effect of over 45% in size
RECQ1 inh-2 – Confirmation qHTS Assay for Inhibitors of RecQ-Like Dna Helicase 1 (RECQ1) - Round 2 Cherry Picks. AID 504841, 2011. shares compounds with RECQ1 inh-1. recombinant RECQ1 DNA unwinding, red fluorescence. Potency, µM (series often up to 119 µM), actives largely listed as inhibitors. actives 15% (n = 1,100); also: nearly all actives have a fitted effect of over 50% in size
L3MBTL1 inh-2 – qHTS Assay for the Inhibitors of L3MBTL1: Hit Validation | actives 91% (n = 500) | shares compounds with L3MBTL1 inh-1 | AID 540279, 2011 | Potency, µM, most hits filed as inhibitors | L3MBTL1 methyl-lysine binding inhibition, biochemical qHTS; also: nearly all actives have a fitted effect of over 70% in size
L3MBTL1 ctr – qHTS Assay for the Inhibitors of L3MBTL1: Hit Validationin AlphaScreen Counterscreen; shares compounds with L3MBTL1 inh-1; AlphaScreen counterscreen, signal inhibition; Potency, µM (top dose mostly 57.1 µM), most hits filed as inhibitors; 500 tested, under 10 active; AID 602224, 2012
FEN1 inh-2 – qHTS Assay for the Inhibitors of FEN1: Confirmatory Assay for Cherry-picked Compounds. shares compounds with FEN1 inh-1. FEN1 flap cleavage, TAMRA/BHQ2 fluorogenic DNA substrate. Potency, µM, actives largely listed as inhibitors. actives 79% (n = 880). AID 720498, 2013; also: nearly all actives have a fitted effect of over 60% in size
Hits are given with their value; - = inactive; ? = inconclusive; . = no result given; ! = not confirmed by another sample; [ ] = dose if it differs, or a comment. The list is not random: actives were taken first. Their share in the collection is about 1%. Calls follow the shape of the dose curve; as a rule, active = well fitted curve in the direction sought with a large enough effect; inconclusive = small, poorly fitted or top-dose-only effect, or another doubt; inactive = no such curve, though single readings can be large; an effect the other way counts as inactive or inconclusive.

SMILES | FEN1 inh-1 | BLM inh | L3MBTL1 inh-1 | RECQ1 inh-1 | WRN helicase inh | APE1 inh | RECQ1 inh-2 | others
CCSC(=O)Cl | . | . | . | - | . | - | .
CNCC(N)C(=O)O (stereo not given) | . | - | . | - | . | - | .
CCOc1ccccc1OCCCCN1CCCC1 | - | - | 28µM | - | - | - | . | L3MBTL1 inh-2=?;L3MBTL1 ctr=?
Cc1cccc(C)c1N | . | . | . | - | . | - | .
CN1CCC(N(C)c2nc(-c3ccc([N+](=O)[O-])cc3)nc3ccccc23)CC1 | 35µM | - | - | - | - | - | . | FEN1 inh-2=34
O=c1[nH]c(=S)[nH]c(O)c1N=Nc1ccc(-c2ccccc2)cc1[N+](=O)[O-] | . | ? | ? | ? | . | - | .
CCC(C)NC(=O)c1c(N)n(CCCOC)c2nc3ccccc3nc12 (stereo not given) | - | ? | - | ? | - | - | -
CN1C(=O)[C@]23CC4=CC=C[C@H](O)[C@H]4N2C(=O)[C@@]1(CO)SS3 | . | - | . | - | . | - | .
O=C(N/N=C/c1c(O)n(Cc2ccco2)c(=O)[nH]c1=O)c1ccccc1O | - | - | . | ? | ? | ? | .
CCC(C)NC(=O)c1c(N)n(Cc2ccc3c(c2)OCO3)c2nc3ccccc3nc12 (stereo not given) | - | ? | - | ? | - | - | -
CN(C)NC(=O)CCC(=O)O | . | . | . | - | . | - | .
CCCCC(=O)N/N=C/c1c(O)n(Cc2ccco2)c(=O)[nH]c1=O | - | - | ? | 32µM | - | - | -
CCC1CN2CCC1CC2C(O)c1ccnc2ccc(OC)cc12 (stereo not given) | . | - | . | - | . | - | .
C=CC(=C)C | . | . | . | - | . | - | .
Cc1ccc(N2C(=O)NC(=O)/C(=C\c3cccn3C(C)(C)C)C2=O)cc1 | - | - | - | - | - | - | .
CN(C)[C@@H]1C(=O)C(C(N)=O)=C(O)[C@]2(O)C(=O)C3=C(O)c4c(O)cccc4[C@@](C)(O)[C@H]3[C@H](O)[C@@H]12 | . | - | . | 13µM | . | ? | . | RECQ1 conf=-;ADP FP counter=45µM
CC(C)n1c(=O)c(C=Nc2ccc(S(N)(=O)=O)cc2)c(O)n(Cc2ccco2)c1=O | - | - | - | ? | -[11.6 µM] | ? | -
Nc1c(C(=O)NCCc2ccccc2)c2nc3ccccc3nc2n1CCN1CCOCC1 | - | - | - | 8.9µM | - | - | - | RECQ1 conf=-;ADP FP counter=-
CCc1ccc(N2C(=O)NC(=O)/C(=C\C=C\c3ccco3)C2=O)cc1 | 22µM | - | . | 8.9µM | ? | ? | . | RECQ1 conf=?;ADP FP counter=50µM
CC(C)C[C@H]1C(=O)N2CCC[C@@H]2[C@@]2(O)O[C@](NC(=O)[C@@H]3C=C4c5cccc6[nH]cc(c56)C[C@@H]4N(C)C3)(C(C)C)C(=O)N12 | . | - | . | ? | . | ? | .
Cc1cc(C=C2C(=O)NC(=S)NC2=O)c(C)n1-c1ccc2c(c1)OCO2 | - | - | 22µM | - | ? | - | . | L3MBTL1 inh-2=21;L3MBTL1 ctr=-
CC(O)C(C)OC(=O)[C@@H]1C[C@@H]2c3cccc4c3c(cn4C(C)C)C[C@H]2N(C)C1 (stereo not given in full) | . | . | . | 35µM! | . | - | 56µM
C=CCN1C(=O)NC(=O)/C(=C/c2ccoc2)C1=O | ? | - | 22µM | - | 50µM | - | . | L3MBTL1 inh-2=17;L3MBTL1 ctr=-
O[C@@H]1[C@@H]2O[P@@](O)(=S)OC[C@H]2O[C@H]1n1cnc2cc(Cl)c(Cl)cc21 | . | - | . | - | . | - | .
Nc1c(C(=O)NCCN2CCOCC2)c2nc3ccccc3nc2n1Cc1ccccc1 | - | - | - | - | - | - | .
SMILES | FEN1 inh-1 | BLM inh | L3MBTL1 inh-1 | RECQ1 inh-1 | WRN helicase inh | APE1 inh | RECQ1 inh-2 | others
CC(C)C1C(=O)O[C@@H]2CCN3CC=C(COC(=O)[C@](C)(O)[C@]1(C)O)[C@H]23 (stereo not given in full) | . | - | . | - | . | - | .
CCOC(=O)c1c(N)n(CCN2CCCCC2)c2nc3ccccc3nc12 | - | - | - | - | - | - | .
O=c1oc2ccccc2c(O)c1C(c1ccccn1)c1c(O)c2ccccc2oc1=O | - | - | - | 7.9µM | - | ? | ?
Nc1ccc2ccc3cccc[n+]3c2c1 | 50µM | - | - | . | -[11.6 µM] | - | . | FEN1 inh-2=?
CCN(CC)C(=O)c1ccc2c(c1)C1C(Cl)C(Sc3ccccc3[N+](=O)[O-])CC1C(C(=O)O)N2 (stereo not given) | ? | - | 14µM | - | - | - | . | RECQ1 conf=?;ADP FP counter=126µM
CC(C)CCNC(=O)c1c(N)n(CC2CCCO2)c2nc3ccccc3nc12 (stereo not given) | ? | ? | . | ? | - | ? | -
CCCCC/C=C\C/C=C\C/C=C\C/C=C\CCCC(=O)N[C@H](C)CO | . | ? | . | - | . | ? | .
CCC(C)NC(=O)c1c(N)n(CC2CCCO2)c2nc3ccccc3nc12 (stereo not given) | ? | ? | - | ? | - | - | -
CC(Cc1ccc(OCC(=O)O)cc1)NCC(O)c1cccc(Cl)c1 (stereo not given) | . | . | . | - | . | ? | .
C=CCN1C(=O)NC(=O)/C(=C/c2cccn2C)C1=O | - | - | - | - | - | - | .
C/C=C1/C[N@@+]2(C)CC[C@]34C(=C(C=O)[C@H]1C[C@H]32)Nc1ccccc14 | . | . | . | - | . | - | .

Screening results from PubChem BioAssay.
